The panel holds about 79,000 compounds, 15% with a hit somewhere; the sample as a whole holds those more often. Values without a mark were called inactive. The source made the active and inactive calls. No stated cut-off is given here; in the data, active means growth inhibition above about 70%; inactive means the rest.

The source of these data is PubChem BioAssay (NCI).

Test [1] is described as follows: NCI Yeast Anticancer Drug Screen. Data for the rad50 strain (AID 155).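 Further: 0% = growth of vehicle-only cultures of the same strain.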 To be noted: S. cerevisiae rad50 strain growth inhibition, stronger effect = higher value; at 50.0 µM unless noted. The method, boiled down:
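Vehicle-treated cultures provide the reference for the growth inhibition reported for compound-exposed, repair-deficient yeast.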

Test [2] is described as follows: NCI Yeast Anticancer Drug Screen. Data for the mec2-1 strain (AID 157). To be noted: S. cerevisiae mec2-1 strain, stronger effect = higher value; at 50.0 µM unless noted. An outline of the steps:
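mec2-1 yeast strain, carrying an alteration in DNA damage repair or cell cycle control, was exposed to compounds; growth inhibition was measured relative to vehicle-treated controls.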

Test [3] can be described thus: NCI Yeast Anticancer Drug Screen. Data for the sgs1 mgt1 strain (AID 161).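 Further: 0% = growth of cultures given vehicle only.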 The following applies: S. cerevisiae sgs1 mgt1 strain, stronger effect = higher value; at 50.0 µM unless noted. The method, boiled down:
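This yeast growth screen uses a strain with defined DNA-repair lesions; compound-treated growth is compared with vehicle-treated growth.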

Test [4] is described as follows: NCI Yeast Anticancer Drug Screen. Data for the cln2 rad14 strain (AID 165).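 Further: 0% = growth equal to vehicle treated cultures.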 To be noted: S. cerevisiae cln2 rad14 strain, stronger effect = higher value; at 50.0 µM unless noted. An outline of the steps: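 Yeast carrying cln2 and rad14 alterations (cell cycle control and DNA damage repair) were exposed to compounds. Growth inhibition was measured against vehicle-treated controls.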

The nature of test [5]: NCI Yeast Anticancer Drug Screen. Data for the bub3 strain (AID 167). The following applies: S. cerevisiae bub3 mutant strain, stronger effect = higher value; at 50.0 µM unless noted. An outline of the steps:
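Mutant yeast screening strain plus compound; vehicle-treated cultures serve as the 0% inhibition reference.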

A short description of test [6]: NCI Yeast Anticancer Drug Screen. Data for the mlh1 rad18 strain (AID 175). The following applies: S. cerevisiae mlh1 rad18 strain growth inhibition, stronger effect = higher value; at 50.0 µM unless noted. The method, boiled down:
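Growth inhibition of the yeast strain was measured after compound exposure and expressed relative to vehicle-treated controls. The strain carries defined defects in DNA damage repair.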

Take `O=C1OC(=O)C2=C1CCc1ccc3ccccc3c12`: the growth inhibition in test [1] is -29.8%; in test [2] it was -22.1%; in test [3], 5.9%; in test [4] it was -29.6%; in test [5], 5.75%; in test [6] it was -5.2%.

With `O=C1CN(CCN2CC(=O)N(CN3CCOCC3)C(=O)C2)CC(=O)N1CN1CCOCC1`, the growth inhibition in test [1] was 9.55%; in test [2], 3%; in test [3], 2.6%; in test [4], 3.8%; in test [5], -16.1%; in test [6], 83.9% (active).

As for `Cc1noc(NS(=O)(=O)c2ccc(Nc3nc(CC(=O)Nc4ccccc4)cs3)cc2)c1C`, the growth inhibition in test [1] is 18.4%; in test [2], -19.1%; in test [3], 17.2%; in test [4], 12.7%; in test [5], -17.1%; in test [6], 9.2%.

As for `Cc1ccc(NC(=O)Oc2ccc(C(C)(C)C)cc2)cc1NC(=O)Oc1ccc(C(C)(C)C)cc1`, the growth inhibition in test [1] was -14.4%; in test [2], -29.4%; in test [3], -6.35%; in test [4] it was -4.75%; in test [5] it was 10.7%; in test [6] it was -18.6%.

On to `O=C(O)C(c1ccccc1)N1C(=O)C(Cl)=C(Cl)C1=O` (stereo not given), for which the growth inhibition in test [1] was -0.1%; in test [2] it was -6.35%; in test [3], 1.4%; in test [4] it was -10.8%; in test [5], 1.15%; in test [6], 10.8%.

With `Cc1nc(CO)c(-c2ccc([N+](=O)[O-])cc2)o1`, the growth inhibition in test [1] is 0.4%; in test [2], -4%; in test [3] it was -8.75%; in test [4], -20.4%; in test [5], -13.1%; in test [6], -1.5%.

Regarding `COC(=O)Nc1ccc(Cc2ccc(NC(=O)OC)cc2)cc1`, the growth inhibition in test [1] is 26.1%; in test [2] it was 7.35%; in test [3], 27.5%; in test [4], 15.7%; in test [5], 33.5%; in test [6], 29.6%.

Turning to `CC(=O)Nc1nc(SCc2ccccc2)c2[nH]cnc2n1`, the growth inhibition in test [1] was -25.2%; in test [2], 1.75%; in test [3], 0.6%; in test [4], -43.5%; in test [5], 31.2%; in test [6], 7.3%.

With `COc1ccc(C(NC(N)=O)c2cc3c(cc2OC(C)=O)OCO3)cc1` (stereo not given), the growth inhibition was -7.25% in test [1]; -1.95% in test [2]; -6.65% in test [3]; -9.05% in test [4]; 5.7% in test [5]; -0.4% in test [6].

Regarding `CCOC(=O)NNC(=O)Nc1ccc(O[Si](C)(C)C)cc1`, the growth inhibition is 13.4% in test [1]; 10% in test [2]; 10.3% in test [3]; 17.1% in test [4]; 9.75% in test [5]; 10.9% in test [6].

With `COc1ccc(C(=O)C(CN(C)C)CN(C)C)c(OC)c1`, the growth inhibition in test [1] was 30.6%; in test [2] it was 30.8%; in test [3], 57%; in test [4] it was 32.9%; in test [5], 30.8%; in test [6], 64.2%.

In the case of `CCOP(=O)(OCC)/C(=C\n1c(=S)[nH]c2cc(C)ccc21)C(=O)OC`, the growth inhibition in test [1] is -34.1%; in test [2], -27.7%; in test [3], 13.3%; in test [4], -4.4%; in test [5] it was -2.5%; in test [6] it was 31.3%.

With `COc1cc2c(cc1OC)C1Cc3ccccc3CCN1CC2` (stereo not given), the growth inhibition is -23.4% in test [1]; -7.1% in test [2]; -16.8% in test [3]; -23.8% in test [4]; -9.95% in test [5]; -19.4% in test [6].

As for `CCOC(=O)C/C(=N\NC(=O)c1ccccc1O)C(=O)OCC`, the growth inhibition in test [1] was 5.8%; in test [2], 1.95%; in test [3], 5.85%; in test [4], 0.9%; in test [5], 3.3%; in test [6], 29.9%.

Take `Clc1cccc(NC2=NCCN=C(Nc3cccc(Cl)c3Cl)SS2)c1Cl`: the growth inhibition was 8.6% in test [1]; -17.5% in test [2]; -0.75% in test [3]; 5.85% in test [4]; 3.75% in test [5]; 6.55% in test [6].

Regarding `CO/N=C(/NC(=O)OC)c1ccccc1`, the growth inhibition is 10.8% in test [1]; 18.4% in test [2]; -5% in test [3]; -20.2% in test [4]; 14.4% in test [5]; -15.3% in test [6].

In the case of `CCOC(=O)N1C(=O)C2C3C=CC(C2C1=O)C1C2C(=O)N(C(=O)OCC)C(=O)C2C31` (stereo not given), the growth inhibition in test [1] was 1.4%; in test [2], -3.15%; in test [3] it was -37.4%; in test [4], -0.55%; in test [5], -19.9%; in test [6], -37.6%.

As to `Nc1ccc(S(=O)(=O)CCCl)cc1`, the growth inhibition is 8.7% in test [1]; 0.95% in test [2]; 18.5% in test [3]; 22.2% in test [4]; 13.7% in test [5]; 11.6% in test [6].

Take `C[C@H](CCC1=NCCN1)[C@H]1CC[C@H]2[C@@H]3CC[C@@H]4C[C@H](O)CC[C@]4(C)[C@H]3CC[C@]12C`: the growth inhibition in test [1] was 91.6% (active); in test [2], 92.8% (active); in test [3] it was 91.2% (active); in test [4], 91.6% (active); in test [5] it was 91.1% (active); in test [6], 91% (active).

Consider `NC(=O)c1ccc(-c2csc(=S)[nH]2)s1`, for which the growth inhibition is -1.9% in test [1]; -9.7% in test [2]; -15.5% in test [3]; -13.1% in test [4]; -19.1% in test [5]; -5.35% in test [6].
